NPC1 promoter act: activates the NPC1 promoter; AID 485313; Huh7 NPC1 promoter luciferase reporter, 24 h; 320,000 tested, 2.4% active; Potency, µM (doses to about 9.22 µM), actives largely listed as activators; also: nearly all actives have a fitted effect of over 60% in size
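Stable NPC1-promoter luciferase Huh7 line; cpd (DMSO) 24 h, 37 °C, 5% CO2; Amplite luciferase reagent 10 min RT; luminescence readout. qHTS format.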
Rab9 prom act: Rab9 promoter activation; Huh7 Rab9 promoter-luciferase reporter, luminescence, 24 h; Potency, µM (doses to about 9.22 µM), usual class: activators; 320,000 tested, 2.8% active; AID 485297; also: nearly all actives have a fitted effect of over 60% in size
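Luciferase signal after 10 min detection reagent at ambient indicates Rab9 promoter upregulation; stably transfected Huh7 cells were treated 24 h with compound in DMSO at 37 °C, 5% CO2.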
ELG1 genotox: genotoxicity induction in ELG1-luciferase HEK293T cells | HEK293T ELG1-luciferase reporter, luminescence, 16 h | Potency, µM (titrated, usually from 46 µM), hits mostly activators | 330,000 tested, 1.3% active; also: nearly all actives have a fitted effect of over 60% in size
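Genotoxic stress is detected as increased luminescence from luciferase-tagged ELG1 in HEK293T cells, measured with ONE-Glo after a 16 hr treatment at 37 °C.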
FLuc modulator: inhibits or activates purified firefly luciferase, miR-21 counter-screen; purified FLuc, Km substrates, luminescence inhibition; 360,000 tested, 6.9% active; Potency, µM (top dose mostly 57.5 µM), usual class: inhibitors; P08659; also: nearly all actives have a fitted effect of over 55% in size
Target sequence (P08659 whole entry, looked up): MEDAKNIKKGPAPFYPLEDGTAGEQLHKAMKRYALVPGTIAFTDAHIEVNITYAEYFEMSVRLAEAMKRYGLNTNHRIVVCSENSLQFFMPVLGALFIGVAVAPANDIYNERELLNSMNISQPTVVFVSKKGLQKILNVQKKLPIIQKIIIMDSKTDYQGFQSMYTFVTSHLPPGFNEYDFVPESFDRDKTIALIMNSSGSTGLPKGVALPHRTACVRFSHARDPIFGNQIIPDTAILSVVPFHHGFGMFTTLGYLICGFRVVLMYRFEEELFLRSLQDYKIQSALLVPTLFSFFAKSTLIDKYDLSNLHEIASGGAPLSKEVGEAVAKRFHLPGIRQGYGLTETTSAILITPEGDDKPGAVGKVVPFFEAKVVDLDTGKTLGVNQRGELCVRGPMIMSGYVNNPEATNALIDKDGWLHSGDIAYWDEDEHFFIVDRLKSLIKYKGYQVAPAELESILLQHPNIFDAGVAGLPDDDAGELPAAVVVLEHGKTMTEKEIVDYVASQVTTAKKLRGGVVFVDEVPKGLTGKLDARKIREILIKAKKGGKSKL
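Purified P. pyralis luciferase (10nM final) with 10uM D-luciferin and 10uM ATP (Km levels) in 50mM Tris acetate pH 7.5, 10mM Mg acetate, 0.01% Tween-20, 0.05% BSA; qHTS 6-point titration, ~60 µM downward; luminescence read.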
Luc counter: counter-screen: inhibitors of Kinase-Glo firefly luciferase. Q27757. Kinase-Glo luciferase, ATP luminescence, 8 min. Potency, µM (titrated, usually from 38.3 µM), hits mostly inhibitors. 200,000 tested, 0.28% active; also: nearly all actives have a fitted effect of over 60% in size
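Kinase-Glo luciferase light output from ATP and luciferin was measured with 10 uM ATP, within the enzyme's linear range. Buffer: 50 mM imidazole pH 7.2, 50 mM KCl, 7 mM MgCl2, 0.01% Tween 20, 0.05% BSA; luminescence read after 8 min at ambient temperature.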
SMN2 splice up: SMN2 splice variant enhancement. HEK293 SMN2-luciferase splicing reporter, luminescence, 30-36 h. Potency, µM (highest dose often 46.1 µM), most hits filed as activators. 210,000 tested, 2.8% active. AID 1458; also: nearly all actives have a fitted effect of over 55% in size
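qHTS luciferase splicing reporter: luminescence rises when SMN2 exon 7 is included in transfected HEK293 cells. Compound exposure lasted 30-36 h at 37C, with 4.5 mM final sodium butyrate as control, followed by a ONE-Glo read.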
Of the large screens only hits and unclear results are named; the others gave an inactive call. Rows were chosen to be rich in hits. Some 7.5% of all compounds tested hit in one or more screens of this group. Calls follow the shape of the dose curve; as a rule, active = well fitted curve in the direction sought with a large enough effect; inconclusive = small, poorly fitted or top-dose-only effect, or another doubt; inactive = no such curve, though single readings can be large; an effect the other way counts as inactive or inconclusive.

COc1ccnc(N=CNOCc2cccc(C(F)(F)F)c2)c1C#N	none (no result: SMN2 splice up)
CC(C)C(=O)Nc1cccc(NC(=O)c2cccc(F)c2)c1	none
CCOc1ccccc1CNC(=O)c1cnc2sc(N(CC)CC)nn2c1=O	none (no result: NPC1 promoter act, Rab9 prom act, ELG1 genotox, Luc counter, SMN2 splice up)
COC(=O)c1cc(-c2ccccc2)sc1N	ELG1 genotox inconclusive, FLuc modulator 21µM
O=c1[nH]c(/C=C/c2ccccc2F)nc2ccccc12	NPC1 promoter act inconclusive, Rab9 prom act 0.25µM, ELG1 genotox 12µM, FLuc modulator 0.76µM (no result: Luc counter, SMN2 splice up)
Cc1cc(C)nc(Nc2ccc(N3CCCC3)cc2)n1	ELG1 genotox inconclusive, FLuc modulator 19µM
CCOc1cccc(CC(=O)N2CCc3c([nH]c4ccccc34)C2c2ccc(C)cc2)c1OCC (stereo unspecified)	none (no result: NPC1 promoter act, Rab9 prom act, ELG1 genotox, Luc counter, SMN2 splice up)
COCCCn1c(SCC(=O)OC2CCCCC2)nnc1-c1cccs1	FLuc modulator 19µM
O=C(O)/C(=C1\OC(=O)c2ccccc21)c1ccccc1	FLuc modulator 26.9µM
Cc1ccc(NS(=O)(=O)c2cnc(N)nc2)c(C)c1	none (no result: NPC1 promoter act, Rab9 prom act, ELG1 genotox, Luc counter, SMN2 splice up)
COc1ccc(-c2cc(C(=O)O)nc3ccc4ccccc4c23)cc1OC	FLuc modulator 4.3µM
Cc1ccc2oc(/N=C(\N)NC(=O)C3CC3)nc2c1	NPC1 promoter act 0.63µM, Rab9 prom act 0.45µM, ELG1 genotox inconclusive, FLuc modulator 0.85µM (no result: Luc counter, SMN2 splice up)
CCOc1ccc(Sc2cc(C(=O)NC(C)c3ccccc3)c3ccccc3n2)cc1 (stereo unspecified)	none (no result: NPC1 promoter act, Rab9 prom act, ELG1 genotox, Luc counter, SMN2 splice up)
CCOc1ccc(/C=C/c2nc(C#N)c(N3CCN(CC)CC3)o2)cc1	none (no result: NPC1 promoter act, Rab9 prom act, ELG1 genotox, Luc counter)
N#Cc1ccc(-c2cccs2)nc1SCc1ccc(Cl)cc1Cl	none (no result: NPC1 promoter act, Rab9 prom act, ELG1 genotox, Luc counter)
CS(=O)(=O)c1ccc2nc(NC(=O)c3ccccc3Cl)sc2c1	FLuc modulator 16.9µM (no result: Luc counter, SMN2 splice up)
CCOC(=O)CNC(=O)c1cc(-c2ccc3c(c2)OCCO3)oc1C	ELG1 genotox inconclusive, FLuc modulator 9.5µM
O=C(O)Cc1ccc(NC(=O)Nc2ccc(Br)cc2)cc1	FLuc modulator 6.7µM (no result: SMN2 splice up)
CC(=O)c1sc(NC(=O)c2c(-c3ccccc3)c(-c3ccccc3)nn(C)c2=O)nc1C	FLuc modulator inconclusive (no result: NPC1 promoter act, Rab9 prom act, ELG1 genotox, Luc counter)
Cc1cc(C=C2C(=O)c3ccccc3C2=O)c(C)n1-c1cccc(C(=O)O)c1	Rab9 prom act 2.5µM, FLuc modulator 4.8µM
O=C1OC(c2ccccc2)=N/C1=C\C=C\c1ccco1	FLuc modulator 4.8µM (no result: SMN2 splice up)
O=C(O)c1cccc(N2C(=O)c3ccc(Oc4ccc(Cl)cc4)cc3C2=O)c1	FLuc modulator 7.57µM (no result: Luc counter, SMN2 splice up)
O=C(Nc1ccc(Cl)cc1[N+](=O)[O-])c1ccc2c(c1)OCCO2	NPC1 promoter act 0.56µM, Rab9 prom act 0.45µM, ELG1 genotox 4.1µM, FLuc modulator inconclusive (no result: Luc counter, SMN2 splice up)
CCCCCOc1ccc(NC2=CC(=O)CCC2)cc1	none (no result: Luc counter, SMN2 splice up)
CCN(CCn1cccn1)C(=O)c1cc(COc2ccccc2SC)on1	NPC1 promoter act 2µM, Rab9 prom act 3.5µM, ELG1 genotox inconclusive, FLuc modulator 8.5µM (no result: Luc counter, SMN2 splice up)
Nc1nc(C2CC2)c(Sc2sc(N)nc2C2CC2)s1	SMN2 splice up 15.8µM
COc1cccc(-c2ccnc3c(-c4ccc(F)cc4)c(C)nn23)c1	FLuc modulator 8.49µM (no result: NPC1 promoter act, Rab9 prom act, ELG1 genotox, Luc counter)
CN(C)CCNC(=O)Cc1ccc(NC(=O)N2CCCCc3ccccc32)cc1	none (no result: NPC1 promoter act, Rab9 prom act, ELG1 genotox, Luc counter, SMN2 splice up)
Cc1cc(OCC(=O)Nc2ccncc2)cc(C)c1Br	none
CC(C)(C)C1CCc2c(C(=O)NNC(=O)CCCC(=O)O)csc2C1 (stereo unspecified)	FLuc modulator 17µM

High-throughput results as filed in PubChem BioAssay.
